Several values for one entry are separate records, joined by “and”; a condition that tells them apart may be missing. Equal values may be shown once. Inconclusive results are not listed. Some structures have more than one record in an assay (separate samples or runs), and their calls can disagree. Activity calls are given as the source filed them. The call rests on the fitted dose curve.
On the % scale 0 is the no-effect control and ±100 the full control effect; potency means the concentration at half of the fitted maximal effect.

This assay in a line: Nuclear factor erythroid 2-related factor 2/antioxidant responsive element (Nrf2/ARE) small molecule agonists: luciferase reporter gene qHTS assay in human keratinocytes (AID 1919969). Further: nearly all actives have a fitted effect of over 35% in size. As to conditions: KeratinoSens HaCaT ARE-luciferase, luminescence, 24 h; series mostly up to 92.4 µM; activity, positive = activation: at the top concentration. From the text: National Center for Advancing Translational Sciences [NCATS]
Division of Preclinical Innovation [DPI]
U.S. Environmental Protection Agency [EPA]
National Institutes of Environmental Health Sciences [NIEHS]
National Toxicology Program [NTP]
U.S. Food and Drug Administration [FDA]
Oxidative stress has been implicated in the pathogenesis of a variety of diseases ranging from cancer to neurodegeneration. The antioxidant response element (ARE) signaling pathway plays an important role in the amelioration of oxidative stress. The KeratinoSens (Givaudan, Switzerland) is an in vitro test method which quantifies luciferase induction as a measure of activation of Keap1-Nrf2-antioxidationt/electrophile response element (ARE) dependant pathway in HaCaT human keratinocytes stably transfected with a selectable plasmid. The KeratinoSens assay is a cell-based assay with a reporter cell line to detect potential skin sensitizers by their ability to induce the Nrf2/ARE-response. The activation of the report gene under culture conditions can be detected by ONE-Glo Luciferase Assay System (Promega, Madison, WI). This cell line has been used to screen the Tox21 10K compound library to identify agonists that induce oxidative stress. The cytotoxicity of the Tox21 compound library against the KS-ARE cell line was tested in parallel by measuring the cell viability using CellTiter- Fluor assay system (Promega, Madison, WI) in the same wells.
HaCaT derived cell line KeratinoSens were dispensed at 1,500 cells/5uL/well in 1536-well white wall/solid bottom plates using a Multidrop Combi (ThermoFisher Scientific, Waltham, MA) dispenser. After the assay plates were incubated at 37 C/5% CO2 for 5 h, 23 nL of compounds dissolved in DMSO, positive controls or DMSO only was transferred to the assay plate by a pintool workstation (Kalypsys, San Diego, CA). The plates were incubated at 37 C/5% CO2 for 23 h, followed by addition of 1uL/well of CellTiter-Fluor reagent into the assay plates using a Flying Reagent Dispenser (Aurora Discovery, San Diego, CA) for cell viability readout that measures cytotoxicity. After 1 h incubation at 37 C/5% CO2 the fluorescence intensity was measured using a ViewLux (PerkinElmer, Shelton, CT) plate reader. Then 4uL/well of One-Glo were added using a Flying Reagent Dispenser. After the plates were incubated at room temperature for 30 min, the luminescence intensity in the assay plates was measured using ViewLux plate reader.
For `NC(=O)CN1CCCC1=O`, the Potency result is “inactive”. Consider `CCCCCCCCCCCCBr`, for which the “activity, positive = activation” value was 21.1% (inactive). Regarding `BrCC(Br)c1ccccc1` (stereo not given), the “activity, positive = activation” value is 7.68% (inactive). In the case of `[CH3][Sn]([Cl])([Cl])[Cl]`, the Potency result was “inactive”. As to `COP(=O)(OC)OC`, the Potency is 61.6 µM (active) and inactive. As for `N#Cc1ccncc1`, the “activity, positive = activation” value was -11.1% (inactive).

In the case of `Nc1ccc(Cl)cc1`, the Potency result was “inactive”. The same measure, in the same setting: the entry for `NNc1ccccc1` is “inactive”. Turning to `N#Cc1ccccc1N`, the “activity, positive = activation” value is -4.61% (inactive). The same measure, in the same setting: the figure for `Nc1cnn(-c2ccccc2)c(=O)c1Cl` is -5.01% (inactive). In the case of `C[C@@H]1O[C@@H](O[C@H]2C[C@@H](O)[C@]3(CO)[C@H]4[C@H](O)C[C@]5(C)[C@@H](C6=CC(=O)OC6)CC[C@]5(O)[C@@H]4CC[C@]3(O)C2)[C@H](O)[C@H](O)[C@H]1O`, the Potency is 163 nM (active) and 211 nM (active). With `ClCOCCl`, the “activity, positive = activation” value is -4.14% (inactive).

As for `CCNc1nc(Cl)nc(NCC)n1`, the Potency result was “inactive”. Consider `Cc1ccc2c(c1N)C(=O)c1ccccc1C2=O`, for which the Potency was 60.4 µM (active) and 1.93 µM (active).

`C#CCOC(C(=O)OCCN(C)C)(c1ccccc1)c1ccccc1`: the “activity, positive = activation” value was 2.6% [at 42.5 µM] (inactive). Still for that read-out and setting: for `CC1CC(CC2CCC(N)C(C)C2)CCC1N` (stereo not given) the value was -13.3% (inactive). For `CCCCCCCCCCCCCl`, the Potency result is “inactive”. In the case of `Cc1cc(Cl)ccc1OC(C)C(=O)O` (stereo not given), the “activity, positive = activation” value was 2.8% (inactive).

As for `CN(C)CCC#N`, the Potency result is “inactive”. For `C=CCO`, the Potency result was “inactive”. For the molecule `CCCCC(CC)COC(=O)Cl` (stereo not given), the Potency entry is “inactive”. Regarding `CC(C)N(C(=O)CCl)c1ccccc1`, the Potency is 4.86 µM (active) and 10.9 µM (active). With `CNC`, the Potency entry was “inactive”. Regarding `CNC(=O)Oc1cccc2c1OC(C)(C)C2`, the Potency entry was “inactive”.

For `N#CC(c1ccccc1)c1ccccc1`, the Potency result is “inactive”.

`OCCSSCCO`: the “activity, positive = activation” value is 20.5% (inactive).

For `C=CC(=O)OCC(CC)(COC(=O)C=C)COC(=O)C=C`, the Potency is 2.8 µM (active) and 6.11 µM (active). Regarding `COc1cc(N)c(Cl)cc1C(=O)NC1CN2CCC1CC2` (stereo not given), the “activity, positive = activation” value is -9.86% [at 42.5 µM] (inactive). Turning to `c1ccc(OP(Oc2ccccc2)Oc2ccccc2)cc1`, the Potency entry is “inactive”. `COc1ccccc1OC`: the “activity, positive = activation” value is 1.91% (inactive). Regarding `Cc1ccc([N+](=O)[O-])cc1`, the Potency result was “inactive”.

For the molecule `CCOC(=O)CC(SP(=S)(OC)OC)C(=O)OCC` (stereo not given), the Potency was 24.3 µM (active). Regarding `CCC(C)n1c(=O)[nH]c(C)c(Br)c1=O` (stereo not given), the “activity, positive = activation” value is -8.39% (inactive). Consider `COC(=O)C(Cl)C(=O)OC`, for which the “activity, positive = activation” value is 1.08% [at 42.5 µM] (inactive). As to `C=CCBr`, the “activity, positive = activation” value was -4.58% (inactive). Consider `Cc1cccc(N)c1C`, for which the Potency result was “inactive”. On to `C[N+](C)(C)C`, for which the Potency result is “inactive”.

With `O=c1[nH]c2ccccc2c(=O)o1`, the Potency result is “inactive”. On the same count and under the same terms, the entry for `c1ccc2c(c1)Oc1ccccc1O2` is “inactive”. Still for that read-out and setting: for `CCOP(=O)(O)OCC` (tested in a mixture with another compound) the value was “inactive”.
